# Laboratory results as given in the supplement of paper PMC7411054.
# How the values were obtained:
# Settings in all cases: treatment time: 24 h
# A549-ACTB-RAB5A [1] = assay: lowest phenotypically active concentration; higher = less potent
# In short: (§1)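 Fifteen reporter lines derived from A549, HepG2 and WPMY1 cells by gene editing, carrying BFP for segmentation plus GFP and RFP/FusionRed markers, were exposed to 0.3, 1, 3 or 9 µM for 24 h in four wells each and imaged live. Live-cell features from each well were normalised to solvent control wells. A well set counted as deviating when ≥3 of 4 wells lay beyond the 95th percentile of control Euclidean distances, and as reproducible when the median replicate Pearson correlation exceeded the 95th percentile of non-replicates. Phenotypic activity was assigned only when both criteria were met.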
# A549-GM130-SQSTM1 [2] = assay: as above
# In short: as §1
# A549-TUBA1B-RELA [3] = assay: as above
# In short: as §1
# WPMY1-GM130-SQSTM1 [4] = assay: as above
# In short: as §1
# A549-ACTB-RAB5A [5] = assay: phenotypically active (imaging signature differs from DMSO and reproducible) at any of 0.3-9 uM (binary (1 = active, 0 = inactive)); higher = active
# In short: as §1
# A549-CANX-COX4 = assay: as above
# In short: as §1
# A549-GM130-SQSTM1 [6] = assay: as above
# In short: as §1
# A549-TP53BP1-CLTA = assay: as above
# In short: as §1
# A549-TUBA1B-RELA [7] = assay: as above
# In short: as §1
# HepG2-ACTB-RAB5A [8] = assay: as above
# In short: as §1
# HepG2-CANX-COX4 = assay: as above
# In short: as §1
# HepG2-GM130-SQSTM1 = assay: as above
# In short: as §1
# HepG2-TP53BP1-CLTA = assay: as above
# In short: as §1
# HepG2-TUBA1B-RELA = assay: as above
# In short: as §1
# WPMY1-ACTB-RAB5A = assay: as above
# In short: as §1
# WPMY1-CANX-COX4 = assay: as above
# In short: as §1
# WPMY1-GM130-SQSTM1 [9] = assay: as above
# In short: as §1
# WPMY1-TP53BP1-CLTA = assay: as above
# In short: as §1
# WPMY1-TUBA1B-RELA = assay: as above
# In short: as §1
# HepG2-ACTB-RAB5A [10] = assay: lowest phenotypically active concentration; higher = less potent
# In short: as §1
Compound,lowest phenotypically active concentration (A549-ACTB-RAB5A [1]),lowest phenotypically active concentration (A549-GM130-SQSTM1 [2]),lowest phenotypically active concentration (A549-TUBA1B-RELA [3]),lowest phenotypically active concentration (WPMY1-GM130-SQSTM1 [4]),phenotypically active (A549-ACTB-RAB5A [5]),phenotypically active (A549-CANX-COX4),phenotypically active (A549-GM130-SQSTM1 [6]),phenotypically active (A549-TP53BP1-CLTA),phenotypically active (A549-TUBA1B-RELA [7]),phenotypically active (HepG2-ACTB-RAB5A [8]),phenotypically active (HepG2-CANX-COX4),phenotypically active (HepG2-GM130-SQSTM1),phenotypically active (HepG2-TP53BP1-CLTA),phenotypically active (HepG2-TUBA1B-RELA),phenotypically active (WPMY1-ACTB-RAB5A),phenotypically active (WPMY1-CANX-COX4),phenotypically active (WPMY1-GM130-SQSTM1 [9]),phenotypically active (WPMY1-TP53BP1-CLTA),phenotypically active (WPMY1-TUBA1B-RELA),lowest phenotypically active concentration (HepG2-ACTB-RAB5A [10])
CN1CCN(c2ccc(-c3cccc(CN4CCOCC4)c3)cc2NC(=O)c2c[nH]c(=O)cc2C(F)(F)F)CC1,9 µM,9 µM,9 µM,9 µM,1 (active),0 (inactive),1 (active),0 (inactive),1 (active),0 (inactive),0 (inactive),1 (active),1 (active),1 (active),0 (inactive),1 (active),1 (active),1 (active),1 (active),–
O=C(CCCN1CCC(O)(c2ccc(Cl)cc2)CC1)c1ccc(F)cc1 [haloperidol],3 µM,9 µM,9 µM,9 µM,1 (active),0 (inactive),1 (active),0 (inactive),1 (active),1 (active),0 (inactive),1 (active),1 (active),1 (active),0 (inactive),0 (inactive),1 (active),0 (inactive),0 (inactive),9 µM
CN1C(=O)/C(=C2/Nc3ccccc3/C2=N/O)c2ccc(Br)cc21,≤ 0.3 µM,≤ 0.3 µM,≤ 0.3 µM,≤ 0.3 µM,1 (active),0 (inactive),1 (active),0 (inactive),1 (active),1 (active),1 (active),0 (inactive),0 (inactive),0 (inactive),1 (active),1 (active),1 (active),0 (inactive),0 (inactive),≤ 0.3 µM
CN(C)CCCN1c2ccccc2CCc2ccc(Cl)cc21 [clomipramine],3 µM,9 µM,9 µM,9 µM,1 (active),0 (inactive),1 (active),0 (inactive),1 (active),1 (active),0 (inactive),0 (inactive),1 (active),1 (active),1 (active),1 (active),1 (active),1 (active),1 (active),9 µM
COc1cc(NC(=O)c2cccc(-n3cc(NC(=O)Nc4cccc(C)c4)cn3)c2)cc(OC)c1OC,9 µM,3 µM,9 µM,9 µM,1 (active),0 (inactive),1 (active),0 (inactive),1 (active),1 (active),0 (inactive),0 (inactive),0 (inactive),0 (inactive),0 (inactive),0 (inactive),1 (active),0 (inactive),1 (active),9 µM
CNCCCN1c2ccccc2CCc2ccccc21 [desipramine],9 µM,3 µM,9 µM,9 µM,1 (active),0 (inactive),1 (active),0 (inactive),1 (active),1 (active),0 (inactive),0 (inactive),0 (inactive),1 (active),1 (active),0 (inactive),1 (active),0 (inactive),1 (active),9 µM
CC(=O)O[C@@H]1C[C@H]2C(C)(C)C(=O)C=C[C@]2(C)[C@H]2CC[C@@]3(C)[C@H](c4ccoc4)OC(=O)[C@H]4O[C@]43[C@@]21C [gedunin],3 µM,9 µM,9 µM,9 µM,1 (active),0 (inactive),1 (active),0 (inactive),1 (active),0 (inactive),1 (active),1 (active),1 (active),1 (active),1 (active),1 (active),1 (active),0 (inactive),0 (inactive),–
c1ccc(CN(CC2=NCCN2)c2ccccc2)cc1 [antazoline],3 µM,9 µM,9 µM,–,1 (active),0 (inactive),1 (active),0 (inactive),1 (active),0 (inactive),0 (inactive),0 (inactive),0 (inactive),0 (inactive),0 (inactive),0 (inactive),0 (inactive),0 (inactive),0 (inactive),–
CCOC(=O)c1c(CSc2ccccc2)n(C)c2cc(Br)c(O)c(CN(C)C)c12 [arbidol],9 µM,9 µM,9 µM,9 µM,1 (active),0 (inactive),1 (active),0 (inactive),1 (active),1 (active),1 (active),1 (active),1 (active),1 (active),0 (inactive),0 (inactive),1 (active),0 (inactive),0 (inactive),9 µM
NC(=O)C(c1ccccc1)(c1ccccc1)[C@@H]1CCN(CCc2ccc3c(c2)CCO3)C1 [darifenacin],9 µM,9 µM,9 µM,9 µM,1 (active),0 (inactive),1 (active),0 (inactive),1 (active),1 (active),1 (active),1 (active),1 (active),0 (inactive),0 (inactive),0 (inactive),1 (active),1 (active),0 (inactive),9 µM
CNCCCC12CCC(c3ccccc31)c1ccccc12 [maprotiline],3 µM,3 µM,3 µM,9 µM,1 (active),0 (inactive),1 (active),0 (inactive),1 (active),1 (active),0 (inactive),1 (active),1 (active),1 (active),1 (active),1 (active),1 (active),1 (active),1 (active),9 µM
COc1cc2c(cc1OCCCN1CCCC1)N=C(N)C21CCC1,9 µM,9 µM,9 µM,–,1 (active),0 (inactive),1 (active),0 (inactive),1 (active),0 (inactive),0 (inactive),0 (inactive),0 (inactive),0 (inactive),0 (inactive),0 (inactive),0 (inactive),0 (inactive),0 (inactive),–
CC(=O)Nc1ccc(NC(=S)NC(=O)c2ccc(C(C)(C)C)cc2)cc1 [Tenovin-1],1 µM,1 µM,1 µM,1 µM,1 (active),0 (inactive),1 (active),0 (inactive),1 (active),0 (inactive),1 (active),0 (inactive),1 (active),1 (active),1 (active),1 (active),1 (active),1 (active),1 (active),–
CN(C)CCCN1c2ccccc2Sc2ccc(C(F)(F)F)cc21 [triflupromazine],3 µM,9 µM,9 µM,9 µM,1 (active),0 (inactive),1 (active),0 (inactive),1 (active),1 (active),0 (inactive),0 (inactive),0 (inactive),1 (active),1 (active),1 (active),1 (active),0 (inactive),1 (active),9 µM
CC(CN(C)C)CN1c2ccccc2Sc2ccccc21.CC(CN(C)C)CN1c2ccccc2Sc2ccccc21 (stereo not drawn) [alimemazine],9 µM,9 µM,9 µM,≤ 0.3 µM,1 (active),0 (inactive),1 (active),0 (inactive),1 (active),1 (active),0 (inactive),1 (active),1 (active),1 (active),1 (active),0 (inactive),1 (active),0 (inactive),1 (active),9 µM
"CCCCCCCCCCCCC/C=C/[C@@H](O)[C@H](CO)N(C)C [N,N-Dimethylsphingosine]",3 µM,1 µM,3 µM,3 µM,1 (active),0 (inactive),1 (active),0 (inactive),1 (active),1 (active),1 (active),1 (active),1 (active),1 (active),1 (active),1 (active),1 (active),1 (active),1 (active),3 µM
N#Cc1cccc(-c2c[nH]c3ncnc(N4CCOCC4)c23)c1,9 µM,9 µM,9 µM,–,1 (active),0 (inactive),1 (active),0 (inactive),1 (active),1 (active),1 (active),1 (active),1 (active),1 (active),1 (active),1 (active),0 (inactive),1 (active),0 (inactive),3 µM
COc1ccc(Cl)cc1NC(=O)Nc1cc(C)nc2ccccc12,3 µM,3 µM,3 µM,–,1 (active),0 (inactive),1 (active),0 (inactive),1 (active),1 (active),1 (active),1 (active),1 (active),1 (active),0 (inactive),0 (inactive),0 (inactive),0 (inactive),0 (inactive),3 µM
Clc1ccc2c(c1)C(N1CCNCC1)=Nc1ccccc1O2 [amoxapine],3 µM,3 µM,3 µM,–,1 (active),0 (inactive),1 (active),0 (inactive),1 (active),1 (active),0 (inactive),1 (active),0 (inactive),1 (active),1 (active),0 (inactive),0 (inactive),0 (inactive),1 (active),9 µM
O=c1cc(N2CCOCC2)oc2c(-c3cccc4c3sc3ccccc34)cccc12,1 µM,1 µM,3 µM,3 µM,1 (active),0 (inactive),1 (active),0 (inactive),1 (active),1 (active),1 (active),1 (active),1 (active),1 (active),1 (active),1 (active),1 (active),1 (active),1 (active),1 µM
O=C1Cc2cc(CCN3CCN(c4nsc5ccccc45)CC3)c(Cl)cc2N1 [ziprasidone],9 µM,9 µM,9 µM,–,1 (active),0 (inactive),1 (active),0 (inactive),1 (active),1 (active),0 (inactive),1 (active),1 (active),1 (active),0 (inactive),0 (inactive),0 (inactive),0 (inactive),0 (inactive),3 µM
CCN(CCO)CCCC(C)Nc1ccnc2cc(Cl)ccc12 (stereo not drawn) [hydroxychloroquine],9 µM,9 µM,9 µM,9 µM,1 (active),0 (inactive),1 (active),0 (inactive),1 (active),0 (inactive),0 (inactive),1 (active),0 (inactive),1 (active),1 (active),1 (active),1 (active),0 (inactive),1 (active),–
